The panel holds about 83,000 compounds, 20% with a hit somewhere; the sample as a whole holds those more often.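 Step 1: grow cells in 96-well plates. Step 2: add test compound at a single concentration. Step 3: incubate 48 h. Step 4: record percent growth.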 The source made the active and inactive calls. How the source made its calls: active means growth percent below 10; inactive means the rest.

Our source for the growth values is PubChem BioAssay (NCI).

The subject of one experiment is SR leukemia. The experiment can be described thus: NCI-60 one-dose screen, 48 h (100 = growth as untreated, 0 = no growth, -100 = all killed). Conditions: 10 µM.
With `CCCOCC(O)CNCCN` (stereo unspecified), the growth is 99.2% (inactive).

Turning to `CCCC(C)c1ccc(OCCCCCCN2CCNCC2)cc1` (stereo unspecified), the growth is -24.7% (active).

In the case of `Nc1cc(O)cc(O)c1`, the growth is 91.7% (inactive).

As to `Cc1cc(C(C)(C)CC(C)(C)C)ccc1OCCOCC[N+](C)(C)Cc1ccccc1`, the growth was -62.5% (active).

For `CC(C)c1[nH]nc2c(NCc3ccc(-c4ccccn4)cc3)nc(SCCN)nc12`, the growth was -7.09% (active).

`CC(=O)c1c(O)cc2c3c1OC(C)(C)C1CCC(C)(CC31)O2` (stereo unspecified): the growth is 86.7% (inactive).

`CN(C)CCCN1c2ccccc2Sc2ccc(C(F)(F)F)cc21`: the growth is -42.3% (active).

With `CNC(=O)c1cc(Oc2ccc(NC(=O)Nc3ccc(Cl)c(OC4CCCCC4)c3)c(F)c2)ccn1`, the growth was 42.2% (inactive).

In the case of `O=C(Nc1cccc(F)c1)Nc1cccc(Cl)c1`, the growth was 49.9% (inactive).

For `CCN(CC)CC(O)CNc1ccnc2cc(Cl)c(Cl)cc12` (stereo unspecified), the growth is 28.4% (inactive).

For the compound `CCCCCCOc1ccc(/C=C/C(=O)c2ccc(B(O)O)cc2)cc1`, the growth was 48.4% (inactive).

As for `CC1(C)CC(OCCCC[P+](c2ccccc2)(c2ccccc2)c2ccccc2)CC(C)(C)N1O`, the growth was 11.7% (inactive).

`Fc1cc(-c2ncc(-c3cc(F)c(F)c(F)c3)c(NC3CCCCCC3)n2)cc(F)c1F`: the growth was 95.9% (inactive).

For `COc1c(C)c(C)c(OC)c2c1[nH]c(=O)c1c3cccnc3cn21`, the growth is 94.8% (inactive).

Take `CC1(C)CCc2cc(-c3ccn(S(=O)(=O)c4ccc(Cl)cc4)n3)ccc2O1`: the growth was 45.5% (inactive).

In the case of `O=C(NC1CCCC1)c1ccc(N2CCC(NCc3cccc(C(F)(F)F)c3)CC2)cc1`, the growth was 0.0064% (active).

On to `CC1=CC2OC34COC3CC(OC(=O)C(F)(F)F)C4(C)C2(C)CC1` (stereo unspecified), for which the growth was 99.3% (inactive).

For `CCCCOCCOCCOCc1cc2c(cc1Br)OCO2`, the growth is 100% (inactive).

Turning to `CCCCCCCCCCN=C(c1ccc(N(C)C)cc1)c1ccc(N(C)C)cc1`, the growth was 23% (inactive).

With `COc1cccc2c1C(=O)c1c(O)c3c(c(O)c1C2=O)C[C@@](O)(C(=O)COC(=O)c1cccnc1)C[C@@H]3OC1CC(N)C(O)C(C)O1` (stereo partly specified), the growth is 3.07% (active).

Turning to `COc1ccc(/C(=C/c2cc(OC)c(OC)cc2[N+](=O)[O-])C(=O)O)cc1`, the growth was 99.6% (inactive).

Consider `Nc1ccccc1NC(=O)CCCCCCC(=O)Nc1ccc2c(c1)/C(=C/c1ccc[nH]1)C(=O)N2`, for which the growth was 26.8% (inactive).

`CCOC(=O)c1c(C)n(-c2ccc(Cl)cc2)c2ccc(OC(=O)/C=C/c3ccccc3)cc12`: the growth is 26.7% (inactive).

Turning to `Cc1nnc2c3nnc(-c4ccc(Cl)cc4)n3c3ccccc3n12`, the growth was 77% (inactive).

As to `CCOc1ccc2c(c1)CC[C@@H]1[C@@H]2CC[C@]2(C)[C@@H](O)[C@@H](O)C[C@@H]12`, the growth is 88.5% (inactive).

`COC(=O)[C@]12CC[C@@H](C)[C@H](C)[C@@H]1C1=CC[C@@H]3[C@@]4(C)CC(=O)[C@H](O)[C@@](C)(CO)[C@@H]4C(=O)C[C@@]3(C)[C@]1(C)CC2`: the growth is -51.3% (active).

For `CCCCn1c(=O)[nH]c2c(c1=O)C(c1ccc(Cl)cc1)c1c([nH]c(=O)n(CCCC)c1=O)N2`, the growth is 106% (inactive).

On to `CCC(CCNc1cc(OC)cc2cccnc12)CN1C(=O)c2ccccc2C1=O` (stereo unspecified), for which the growth was 109% (inactive).

As for `COc1ccc(C(=O)c2sc3nc(-c4cccs4)ccc3c2N)cc1OC`, the growth was 14.5% (inactive).

As to `O=C/C=C/c1ccc([N+](=O)[O-])cc1Cl`, the growth was 0.062% (active).

Regarding `C/C(=N\NC(=O)c1sc(=S)n(C)c1N)c1cc2ccccc2o1`, the growth is 42.6% (inactive).

Turning to `Cc1ccc(-c2cc(C(=O)Nc3ccc(S(=O)(=O)N4CCCCC4)cc3)[nH]n2)c(O)c1`, the growth was 14.9% (inactive).

For the compound `CC(=O)OC1Oc2ccccc2-c2oc(=O)c(-c3ccc(F)cc3)cc21` (stereo unspecified), the growth was 65.3% (inactive).

Take `COc1ccc(Nc2nc(NCc3ccccc3)c3ccccc3n2)cc1`: the growth was 45.2% (inactive).

In the case of `CCOC(=O)c1c(O)c2cc(-c3ccccc3)nc(OCC)c2c(=O)n1C`, the growth was 98% (inactive).

On to `COc1ccc(-c2nnc(SCC(=O)c3ccccc3)o2)cc1`, for which the growth is 100% (inactive).

Turning to `CC(=O)Oc1c(C)c(C)c2c(c1C)CCC(C)(CC(=O)OCCCCCCCCCCC[P+](c1ccccc1)(c1ccccc1)c1ccccc1)O2` (stereo unspecified), the growth is -34.7% (active).

With `Cc1ccccc1[P+](Cc1ccccc1)(c1ccccc1)c1ccccc1`, the growth is 2.45% (active).

The test system of a further experiment is RPMI-8226 leukemia. The description is as above. To be noted: 10 µM.
With `CCCOCC(O)CNCCN` (stereo unspecified), the growth was 101% (inactive).

In the case of `CCCC(C)c1ccc(OCCCCCCN2CCNCC2)cc1` (stereo unspecified), the growth was -9.35% (active).

Consider `Nc1cc(O)cc(O)c1`, for which the growth is 109% (inactive).

Take `Cc1cc(C(C)(C)CC(C)(C)C)ccc1OCCOCC[N+](C)(C)Cc1ccccc1`: the growth is -20% (active).

For `CC(C)c1[nH]nc2c(NCc3ccc(-c4ccccn4)cc3)nc(SCCN)nc12`, the growth is -16.7% (active).

For `CC(=O)c1c(O)cc2c3c1OC(C)(C)C1CCC(C)(CC31)O2` (stereo unspecified), the growth was 54.4% (inactive).

`CN(C)CCCN1c2ccccc2Sc2ccc(C(F)(F)F)cc21`: the growth was 22.5% (inactive).

As to `CNC(=O)c1cc(Oc2ccc(NC(=O)Nc3ccc(Cl)c(OC4CCCCC4)c3)c(F)c2)ccn1`, the growth is 19.9% (inactive).

Turning to `O=C(Nc1cccc(F)c1)Nc1cccc(Cl)c1`, the growth is 66.6% (inactive).

Consider `CCN(CC)CC(O)CNc1ccnc2cc(Cl)c(Cl)cc12` (stereo unspecified), for which the growth is 90.3% (inactive).

As for `CCCCCCOc1ccc(/C=C/C(=O)c2ccc(B(O)O)cc2)cc1`, the growth is 46.2% (inactive).

Regarding `CC1(C)CC(OCCCC[P+](c2ccccc2)(c2ccccc2)c2ccccc2)CC(C)(C)N1O`, the growth is -73.5% (active).

Regarding `Fc1cc(-c2ncc(-c3cc(F)c(F)c(F)c3)c(NC3CCCCCC3)n2)cc(F)c1F`, the growth was 96.3% (inactive).

Turning to `COc1c(C)c(C)c(OC)c2c1[nH]c(=O)c1c3cccnc3cn21`, the growth was 108% (inactive).

As to `CC1(C)CCc2cc(-c3ccn(S(=O)(=O)c4ccc(Cl)cc4)n3)ccc2O1`, the growth is 52.1% (inactive).

In the case of `O=C(NC1CCCC1)c1ccc(N2CCC(NCc3cccc(C(F)(F)F)c3)CC2)cc1`, the growth was 71.3% (inactive).

As for `CC1=CC2OC34COC3CC(OC(=O)C(F)(F)F)C4(C)C2(C)CC1` (stereo unspecified), the growth is 101% (inactive).

As for `CCCCOCCOCCOCc1cc2c(cc1Br)OCO2`, the growth was 99.2% (inactive).

Take `CCCCCCCCCCN=C(c1ccc(N(C)C)cc1)c1ccc(N(C)C)cc1`: the growth was 24.3% (inactive).

For `COc1cccc2c1C(=O)c1c(O)c3c(c(O)c1C2=O)C[C@@](O)(C(=O)COC(=O)c1cccnc1)C[C@@H]3OC1CC(N)C(O)C(C)O1` (stereo partly specified), the growth was -29% (active).

In the case of `COc1ccc(/C(=C/c2cc(OC)c(OC)cc2[N+](=O)[O-])C(=O)O)cc1`, the growth was 97.3% (inactive).

Consider `Nc1ccccc1NC(=O)CCCCCCC(=O)Nc1ccc2c(c1)/C(=C/c1ccc[nH]1)C(=O)N2`, for which the growth is -17.6% (active).

Take `CCOC(=O)c1c(C)n(-c2ccc(Cl)cc2)c2ccc(OC(=O)/C=C/c3ccccc3)cc12`: the growth was 67.6% (inactive).

Turning to `Cc1nnc2c3nnc(-c4ccc(Cl)cc4)n3c3ccccc3n12`, the growth is 95% (inactive).

For `CCOc1ccc2c(c1)CC[C@@H]1[C@@H]2CC[C@]2(C)[C@@H](O)[C@@H](O)C[C@@H]12`, the growth is 92.9% (inactive).

For `COC(=O)[C@]12CC[C@@H](C)[C@H](C)[C@@H]1C1=CC[C@@H]3[C@@]4(C)CC(=O)[C@H](O)[C@@](C)(CO)[C@@H]4C(=O)C[C@@]3(C)[C@]1(C)CC2`, the growth was -32.2% (active).

For the compound `CCCCn1c(=O)[nH]c2c(c1=O)C(c1ccc(Cl)cc1)c1c([nH]c(=O)n(CCCC)c1=O)N2`, the growth was 104% (inactive).

For `CCC(CCNc1cc(OC)cc2cccnc12)CN1C(=O)c2ccccc2C1=O` (stereo unspecified), the growth was 95.1% (inactive).

On to `COc1ccc(C(=O)c2sc3nc(-c4cccs4)ccc3c2N)cc1OC`, for which the growth is 43.4% (inactive).

In the case of `O=C/C=C/c1ccc([N+](=O)[O-])cc1Cl`, the growth is 82.1% (inactive).

As to `C/C(=N\NC(=O)c1sc(=S)n(C)c1N)c1cc2ccccc2o1`, the growth is 42.5% (inactive).

Consider `Cc1ccc(-c2cc(C(=O)Nc3ccc(S(=O)(=O)N4CCCCC4)cc3)[nH]n2)c(O)c1`, for which the growth is 43.3% (inactive).

For `CC(=O)OC1Oc2ccccc2-c2oc(=O)c(-c3ccc(F)cc3)cc21` (stereo unspecified), the growth was 90.8% (inactive).

In the case of `COc1ccc(Nc2nc(NCc3ccccc3)c3ccccc3n2)cc1`, the growth is 75.9% (inactive).

Take `CCOC(=O)c1c(O)c2cc(-c3ccccc3)nc(OCC)c2c(=O)n1C`: the growth is 39.2% (inactive).

With `COc1ccc(-c2nnc(SCC(=O)c3ccccc3)o2)cc1`, the growth is 89% (inactive).

Take `CC(=O)Oc1c(C)c(C)c2c(c1C)CCC(C)(CC(=O)OCCCCCCCCCCC[P+](c1ccccc1)(c1ccccc1)c1ccccc1)O2` (stereo unspecified): the growth was -49.8% (active).

Regarding `Cc1ccccc1[P+](Cc1ccccc1)(c1ccccc1)c1ccccc1`, the growth was -27% (active).
